Compound activity from PubChem BioAssay.
NS1 function inh: qHTS Assay for Inhibitors of Influenza NS1 Protein Function | Potency, µM (highest dose often 46.1 µM), without a hit: at the highest dose activity, positive = more growth | 270,000 compounds, 0.4% hits | AID 2326, 2010; calls by dose curve; also: actives are rising curves; nearly all actives have a fitted effect of over 50% in size
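A cell-based growth assay was used: compounds that relieve NS1-induced slow growth of budding yeast raise OD600. Assay medium was yeast nitrogen base with ammonium sulphate and -URA supplement, pH 6.0, with 2% galactose.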
AMA1-RON2 inh: qHTS for Inhibitors of AMA1-RON; Towards Development of Antimalarial Drug Lead: Primary Screen; Plasmodium falciparum AMA1 (3D7) - RON2 peptide interaction; AlphaScreen AMA1-biotinylated RON2 peptide binding; Potency, µM (series often up to 58.2 µM), for inactives: at the top dose activity change, negative = inhibition, hits mostly inhibitors; 360,000 compounds, 0.2% hits; AID 720542, 2013;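 also: 0% = vehicle wells and -100% = peptide control; nearly all actives have a fitted effect of over 45% in size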
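AMA1 (3D7) with his tag at 25 nM final met compounds first, then biotinylated RON2 peptide at 25 nM; detection used donor plus acceptor beads, 10 µg/mL apiece, read by AlphaScreen after 30 min at room temperature.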
Pf growth 96h: Primary qHTS for delayed death inhibitors of the malarial parasite plastid, 96 hour incubation; Potency, µM (doses to about 28.7 µM), for inactives: at the highest dose activity change, negative = inhibition, actives largely listed as inhibitors; P. falciparum luciferase reporter growth, 96 h; 320,000 compounds, 6.9% hits; also: % is scaled to controls: 0 for no effect and ±100 for the full control effect
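Two parasite generations (96 h, 37 C, 5% CO2) of compound exposure in infected erythrocytes (0.05% parasitemia, 2% hematocrit). Luciferase-reporter P. falciparum; decreased luminescence indicates inhibited growth, aimed at apicoplast-acting delayed death.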
Sm TGR block: qHTS Assay for the Inhibitors of Schistosoma Mansoni Peroxiredoxins; 360,000 compounds, 3% hits; Potency, µM (doses to about 114 µM), without a hit: at the highest dose activity change, negative = inhibition, actives largely listed as inhibitors; AID 485364, 2010; purified TGR, DTNB reduction, TNB absorbance 405 nm; Schistosoma mansoni thioredoxin glutathione reductase (TGR), Q962Y6; also: % is scaled to controls: 0 for no effect and ±100 for the full control effect; nearly all actives have a fitted effect of over 60% in size
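First, TGR (20 nM dispensed) and NADPH were mixed with compound. Second, a 15 min room-temperature incubation followed. Third, further NADPH and then DTNB were added to start the reaction. Finally, TNB absorbance was monitored kinetically.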
Pf growth 48h: Primary qHTS for delayed death inhibitors of the malarial parasite plastid, 48 hour incubation | P. falciparum luciferase growth in erythrocytes, 48 h | Potency, µM (highest dose often 28.7 µM), for inactives: at the top dose activity change, negative = inhibition, actives largely listed as inhibitors | 310,000 compounds, 5.9% hits | AID 504832, 2011; also: % is scaled to controls: 0 for no effect and ±100 for the full control effect
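In quantitative HTS format, infected erythrocytes bearing luciferase-reporter parasites were treated for a single generation at 37 C. Luminescence after adding detection reagent served as the growth measure.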
An asterisk follows results filed as active; ? = inconclusive; . = not tested or not shown; [ ] = another dose, or the depositor's remark. Rows were chosen to be rich in hits. Some 11% of all compounds tested hit in one or more screens of this group. Unless noted, calls follow the shape of the dose curve; as a rule, active = well fitted curve in the direction sought with a large enough effect; inconclusive = small, poorly fitted or top-dose-only effect, or another doubt; inactive = no such curve, though single readings can be large; an effect the other way counts as inactive or inconclusive. Potency is read from the fitted curve at half-maximal effect.

SMILES	NS1 function inh	AMA1-RON2 inh	Pf growth 96h	Sm TGR block	Pf growth 48h
C/C=C/C=C/C(=O)Nc1cccc(C2=NOC3(C2)C[C@H](C(N)=O)N(C(=O)CC(c2ccccc2)c2ccccc2)C3)c1 (some centres undefined)	14.3%	.	?	?	?
COc1cccc(NC(=O)CCC(=O)Nc2cc(OC)c(NC(=O)c3cccs3)cc2OC)c1	1.5%	-17.0%	-0.1%	-16.6%	-5.2%
CC(C)CN(Cc1cc(=O)oc2cc(-c3ccccc3)c(O)cc12)CC(C)C	21.9%	19.0%	?	-17.4%	0.329µM*
COC(=O)C1=C(C)NC(C)=C(C(=O)OC)C1c1ccccc1OCc1c(C)no[n+]1[O-]	-10.0%	2.6%	6.3%	-4.1%	11.7µM*
Cc1cc2oc(=O)cc(CN3CCN(Cc4ccccc4)CC3)c2cc1O	4.8%	-2.9%	?	-19.3%	9.28µM*
CN1C(=O)/C(=N\OC(=O)c2ccccc2Cl)c2ccccc21	-3.8%	0.9%	-20.9%	?	13.5%
COc1ccccc1C1CN(c2ccccc2)N=C1c1cccs1 (centres undefined)	23.1%	157.0%	-100.6%	-7.3%	.
O=C(NCCCN1CCCC1=O)c1ccc2c(c1)NC(=O)C(N1CCOCC1)S2 (centres undefined)	2.1%	-12.6%	0.928µM*	0.1%	-3.6%
COc1ccc(-c2c(-c3ccccc3OC)sc3ccccc23)cc1OC	14.7%	-18.3%	9.28µM*	-6.4%	?
Oc1oc(-c2ccccc2)nc1/C=N/c1ccccn1	1.9%	-5.3%	11.7µM*	-23.9%	-28.5%
CC(=O)Nc1ccc(Nc2cc(C(C)C)nc3c(-c4ccccc4)c(C)nn23)cc1	-56.5%	88.4%	13.1µM*	3.3%	?
COc1ccc(C2NC(=O)NC(c3ccccc3)=C2c2nc3ccccc3s2)cc1 (centres undefined)	-10.2%	-23.2%	.	2.3%	?
CC(C)CN(C(=O)CCNC(=O)c1ccc(Cl)cc1)c1c(N)n(CC(C)C)c(=O)[nH]c1=O	.	13.7%	?	-19.4%	?
Cc1ccccc1CNC(=O)c1ccc(CSCc2ccccc2)cc1	-5.3%	11.1%	6.57µM*	1.0%	?
O=[N+]([O-])c1ccc(N2CCN(CCO)CC2)cc1Sc1ccccn1	5.7%	-1.6%	?	8.5%	-28.1%
CCN1CCN(C(=O)c2cnn3c(C(F)F)cc(-c4ccc(C)cc4)nc23)CC1	0.1%	-6.1%	7.38µM*	-1.2%	?
O=C(NC1CCN(C(=O)Nc2ccc(F)cc2)CC1)c1ccc(F)cc1	11.7%	-2.8%	17.4%	-8.4%	-2.8%
Cc1cn([C@H]2C[C@H](N=[N+]=[N-])[C@H](CO)O2)c(=O)[nH]c1=O	-4.1%	.	9.6%	.	-5.9%
COCCn1nnnc1C(c1ccc(OC)cc1OC)N1CCN(c2ccccc2)CC1 (centres undefined)	-9.2%	-13.2%	?	2.9%	0.0%
Cc1ccccc1[C@@H](NC(=O)OC(C)(C)C)C(=O)OC(C)(C)C	.	13.8%	?	-0.8%	4.2%
CC(Nc1nc(-c2cccnc2)nc2ccccc12)c1ccccc1 (centres undefined)	.	-17.2%	.	.	.
Oc1ccc(C=NNC(=S)Nc2ccc(F)cc2)c(O)c1	.	-0.9%	.	.	.
O=C(COC(=O)c1cc([N+](=O)[O-])ccc1N1CCOCC1)Nc1ncc(Cl)cc1Cl	0.8%	-17.7%	-5.9%	-9.3%	2.2%
CN(CC(=O)Nc1cc(S(=O)(=O)N2CCCC2)ccc1Cl)Cc1nc2ccccc2c(=O)[nH]1	.	129.2%	.	.	.
CCCc1ccc(C2Sc3ccccc3NC3=C2C(=O)c2ccccc23)cc1 (centres undefined)	.	.	.	0.4%	.
SMILES	NS1 function inh	AMA1-RON2 inh	Pf growth 96h	Sm TGR block	Pf growth 48h
CCCCCc1cc(O)c2c(c1)OC(C)(C)C1CC=C(C)CC21 (centres undefined)	.	.	3.01µM*	.	2.39µM*
COc1ccccc1N1CCN(CC(=O)N2CCCC2)CC1	-3.0%	-23.4%	?	-8.9%[57.1 µM]	19.3%
O=[N+]([O-])c1ccc(-c2ccc(/C=N/Nc3nc(N4CCCC4)nc(N4CCCC4)n3)o2)cc1	.	-10.0%	?	0.0%	?
COc1cccc(N2CCN(C(=O)CCS(=O)(=O)c3ccc4c(c3)CC(=O)N4C)CC2)c1	.	.	.	-7.4%	.
CCCNC(=O)c1onc(CS(=O)(=O)c2cccc(OC)c2)c1C(=O)NCCC	.	-0.1%	?	1.4%	?
O=C(CSCc1nc2ccccc2[nH]1)Nc1ccc2ccccc2c1	-7.6%	-2.7%	?	3.9%	0.7%
CC(=O)c1cccc(S(=O)(=O)N2CCC(C(=O)OC3CCOC3=O)CC2)c1 (centres undefined)	.	-6.2%	2.7%	-1.8%	-22.2%
CN(C)c1ccnc(Nc2ccc(O)cc2)c1C#N	.	-8.0%	10.4µM*	-8.9%	?
Cc1ccc(Cl)cc1N1CCN(C(=O)c2cn(C)c3ccc(S(=O)(=O)N4CCCCC4)cc3c2=O)CC1	.	.	.	0.9%	.
CCOC(=O)c1c(C)oc2nc(C)nc(Nc3ccc(C)c(Cl)c3)c12	.	.	.	2.7%	.
COC(=O)c1cccc(Cn2c(Cl)c(/C=N/NC(=O)c3ccccc3Cl)sc2=O)c1	16.1%	-4.5%	4.65µM*	?	?
Cc1ccc(C2(CC(=O)O)CCOC(C)(C)C2)cc1 (centres undefined)	-2.6%	-4.6%	9.28µM*	0.7%	-12.8%
CC(=O)Oc1ccc2ccccc2c1C(NC(=O)Cc1ccccc1)c1ccc(Cl)cc1 (centres undefined)	10.2%	-10.5%	2.94µM*	-19.7%	4.65µM*
CC(C)N(C(=S)Nc1ccc(S(=O)(=O)N2CCOCC2)cc1)c1ccccc1	.	-0.5%	.	.	.
CN1N=C2c3ccccc3CCCC2C1c1ccc(F)cc1 (centres undefined)	-8.5%	?	25.4%	6.0%	-28.8%
O=S(=O)(Nc1ccncc1)c1cc(Cl)c(Cl)cc1Cl	13.2%	10.3%	7.38µM*	118.9%	32.4%
O=C(OCn1ncc(Br)c(Br)c1=O)c1c(F)cccc1F	-135.2%	.	.	0.562µM*	?
O=C1CC(c2ccc3ccccc3c2)NN1 (centres undefined)	.	110.9%	?	-10.4%	0.9%
CC(=O)c1cccc(NC(=O)C(C)OC(=O)c2cccc(S(=O)(=O)N3CCN(C)CC3)c2)c1 (centres undefined)	.	-2.2%	?	50.1µM*	?
COCCn1c(SCC(=O)N2CCCCC2)nc2c([nH]c3ccccc32)c1=O	9.1%	-0.2%	?	9.7%	11.7µM*
COC(=O)c1ccc(OCC2c3cc(OC)c(OC)cc3CCN2C(=O)C2CC2)cc1 (centres undefined)	-4.9%	-16.9%	?	0.0%	11.7µM*
C/C(=N\Nc1cccc2ccccc12)c1c(O)n(Cc2ccccc2)c(=O)[nH]c1=O	22.0%	-10.6%	?	12.6µM*	14.7µM*
COc1ccc(C(NC(=O)CC(C)C)c2c(O)ccc3ccccc23)cc1 (centres undefined)	-2.6%	-4.6%	209.2%	6.0%	?
